Bioassay records deposited in PubChem BioAssay by National Center for Advancing Translational Sciences (NCATS).
HP1b chromo inh = inhibitors of HP1-beta chromodomain binding to methylated histone tails; P83916; AlphaScreen HP1-beta / biotin-H3K9me3 peptide binding; Potency, µM (doses to about 114 µM), for the others: at the highest dose activity change, negative = inhibition, hits mostly inhibitors; actives 0.56% (n = 390,000); AID 540317; also: potency is read from the fitted curve at half-maximal effect; nearly all actives have a fitted effect of over 70% in size
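AlphaScreen: HP1-beta (50 nM) preformed 30 min with biotin-H3(1-18)K9me3 peptide (50 nM) in PBS pH 7.4, 0.01% Tween-20. Compound added for 30 min at RT, then streptavidin donor/nickel chelate acceptor beads (10 ug/mL) for 30 min.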
CtBP-E1A inh = CtBP/E1A binding inhibition; actives 0.49% (n = 340,000); AlphaScreen GST-E1A/His-CtBP binding, 1536-well; hits give low values; activity change, % (no concentration beside the values); AID 651724; in the data active = activity change below about -65%; inconclusive = mostly about -30% to -63%; also: % is scaled to controls: 0 for no effect and ±100 for the full control effect
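AlphaScreen with 125 nM GST-E1A and 125 nM His-CtBP (5X stocks) in Tris pH 8.0, 300 mM NaCl, BSA, Tween 20, TCEP. Compounds preincubated 2 h at 37 deg C, then glutathione donor/nickel acceptor beads added for 1 h at 37 deg C in dark.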
JMJD2A Tudor inh = JMJD2A Tudor domain (human) inhibition | AID 504339 | Potency, µM (series often up to 114 µM), without a hit: at the highest dose activity change, negative = inhibition, usual class: inhibitors | O75164 | actives 4.4% (n = 390,000) | AlphaScreen JMJD2A-Tudor / H3K4me3 peptide binding; also: potency is read from the fitted curve at half-maximal effect; % is scaled to controls: 0 for no effect and ±100 for the full control effect; nearly all actives have a fitted effect of over 50% in size
G9a block = inhibitors of human histone lysine methyltransferase G9a; Q96KQ7; G9a H3K9 monomethylation, AlphaScreen, 2 h; Potency, µM (doses to about 102 µM), without a hit: top-dose activity, negative = inhibition, most hits filed as inhibitors; actives 8.8% (n = 350,000); also: potency is read from the fitted curve at half-maximal effect; % is scaled to controls: 0 for no effect and ±100 for the full control effect; nearly all actives have a fitted effect of over 75% in size
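AlphaScreen detection with an anti-monomethyl H3K9 antibody quantified product after a 2 h room-temperature reaction containing 500 nM biotinylated H3K9 peptide, 20 µM SAM and 20 nM enzyme, which had been preincubated 15 min with compound.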
BAZ2B block = blocks human BAZ2B; AID 504333; AlphaScreen BAZ2B-H3K14Ac peptide displacement; actives 4.4% (n = 360,000); Q9UIF8; Potency, µM (top dose mostly 114 µM), for the others: top-dose activity change, negative = inhibition, most hits filed as inhibitors; also: potency is read from the fitted curve at half-maximal effect; % is scaled to controls: 0 for no effect and ±100 for the full control effect; nearly all actives have a fitted effect of over 60% in size
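BAZ2B (50 nM) with biotin-H3(5-23)K14Ac peptide (50 nM) in PBS pH 7.4, 0.01% Tween-20, preformed 30 min, then compound 30 min at room temperature; top concentration 110uM. AlphaScreen streptavidin donor/nickel chelate acceptor beads (10 ug/mL final), 20 min dark, signal read.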
Six1-Eya2 inh = inhibitors of human Six1/Eya2 interaction; Q15475+O00167; AlphaScreen GST-Six1/His-Eya2 binding, biochemical; hits give low values; activity change, % (no concentration beside the values); actives 0.56% (n = 360,000); AID 651725; in the data active = activity change below about -65%; inconclusive = mostly about -30% to -63%; also: % is scaled to controls: 0 for no effect and ±100 for the full control effect
Target sequence (O00167 whole entry, looked up): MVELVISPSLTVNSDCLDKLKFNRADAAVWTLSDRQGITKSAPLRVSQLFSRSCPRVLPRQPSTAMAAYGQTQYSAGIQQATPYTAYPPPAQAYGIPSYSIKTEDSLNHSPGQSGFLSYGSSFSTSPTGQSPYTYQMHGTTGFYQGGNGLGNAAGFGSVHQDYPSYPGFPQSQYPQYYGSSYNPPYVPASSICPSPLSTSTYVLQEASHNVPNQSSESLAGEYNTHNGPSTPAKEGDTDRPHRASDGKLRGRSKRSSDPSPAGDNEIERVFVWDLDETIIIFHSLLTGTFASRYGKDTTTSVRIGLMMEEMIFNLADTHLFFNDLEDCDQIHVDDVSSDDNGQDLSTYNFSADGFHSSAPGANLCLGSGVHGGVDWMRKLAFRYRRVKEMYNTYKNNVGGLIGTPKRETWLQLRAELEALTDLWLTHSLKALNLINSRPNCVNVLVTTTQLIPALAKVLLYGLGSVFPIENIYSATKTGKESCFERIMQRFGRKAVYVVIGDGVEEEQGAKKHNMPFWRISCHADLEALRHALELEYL
Target sequence (Q15475 whole entry, looked up): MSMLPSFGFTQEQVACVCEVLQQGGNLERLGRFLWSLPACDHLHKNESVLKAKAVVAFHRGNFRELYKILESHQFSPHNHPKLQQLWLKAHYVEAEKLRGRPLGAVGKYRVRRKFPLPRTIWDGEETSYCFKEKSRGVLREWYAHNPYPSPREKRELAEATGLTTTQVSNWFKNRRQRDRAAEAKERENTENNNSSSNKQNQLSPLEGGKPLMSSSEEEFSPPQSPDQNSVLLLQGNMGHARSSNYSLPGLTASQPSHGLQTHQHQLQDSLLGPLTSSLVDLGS
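Six1/Eya2 binding was read as AlphaScreen signal after compounds were pinned into GST-Six1 plus His-tagged Eya2 (5X stock 250/500 nM) in pH 8.0 Tris/NaCl/TCEP buffer, beads added, then incubated 1 h, 37 C, dark.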
Numbers without * were called inactive; ? = inconclusive; . = no result given; [ ] = dose if it differs, or a comment. Hits are enriched below; roughly 10% of the tested compounds scored in any of these assays. Unless noted, calls follow the shape of the dose curve; as a rule, active = well fitted inhibition curve with a large enough effect; inconclusive = small, poorly fitted or top-dose-only effect; inactive = no such curve, though single readings can be large or run the other way.

SMILES	HP1b chromo inh	CtBP-E1A inh	JMJD2A Tudor inh	G9a block	BAZ2B block	Six1-Eya2 inh
Oc1ccc(Cl)cc1CNCC1CCCO1 (configuration not stated)	?	6	3.2µM*	-7%[2.33 µM]	50µM*	1
Cc1ccc(N(Cc2cc(=O)[nH]c3ccccc23)C(=O)CCl)c(C)c1	3%[57 µM]	9	-35%	50µM*	-26%	17
CCN(C(=O)c1ccc(Cl)cc1[N+](=O)[O-])c1ccccc1C	24%	2	-19%	40µM*	-38%	-16
CCN1CCN(c2ccc(S(=O)(=O)N3CCCCC3)cc2NC(=O)/C=C/c2ccc(OC(F)F)cc2)CC1	-15%	-29	-34%	14µM*	4%	-3
CNc1ncncc1-c1ccccc1C	.	.	.	20%[0.501 µM]	.	.
COc1ccc(N2CCN(CCCNC(=O)c3cc(Nc4ccc(OC)cc4OC)nc4ccccc34)CC2)cc1	?	.	25µM*	13µM*	16µM*	.
COc1ccc(Cn2nnc3c(=O)[nH]c(C(=O)NCCc4ccc(F)cc4)nc32)cc1OC	12%	-9	79µM*	-11%[59 µM]	-1%	-5
Cc1ccc2c(=O)cc(C(=O)Nc3c(C(=O)Nc4cccc(Cl)c4)oc4ccccc34)oc2c1	16%	.	-14%	13%[59 µM]	0%	.
C[C@H](N)CCCP(=O)(O)O	.	.	.	32%[59 µM]	.	.
Cc1cc(OCCn2ccnc2)cc(C)c1Cl	24%	.	-29%	13%	?	-12
COCC(=O)/C=C1\Sc2ccccc2N1C	31%	6	-16%	-21%[59 µM]	9%	-3
CCOc1ccc(NC2c3ccccc3C(=O)N2Cc2ccco2)cc1 (configuration not stated)	?	-24	45µM*	45µM*	50µM*	-2
Oc1ccc(-c2cn3c(n2)SCC3)cc1	1%	-2	-28%	8.9µM*	-11%	3
O=S(=O)(c1ccc2ccccc2c1)n1nc(-c2ccco2)nc1NCc1cccc(Cl)c1	23%	.	-20%	-33%[59 µM]	?	.
CCCC(c1nnnn1C1CCCC1)N1CCN(c2ccccc2F)CC1 (configuration not stated)	32%	-1	-5%[11.4 µM]	50µM*	-30%	-2
C[C@H](NC(=O)c1ccccc1Cl)C(=O)NCCc1ccc(S(N)(=O)=O)cc1	21%	7	-11%	21%[59 µM]	2%	-1
O=C(NCC(c1ccco1)N1CCc2ccccc2C1)c1ccccc1 (configuration not stated)	26%	0	-17%	7%	0%	-7
COc1cc2[nH]c(=S)nc(Nc3ccc(NC(C)=O)cc3)c2cc1OC	63%	-90*	-1%	-1%	-18%	-88*
CC(C)Nc1nc(NC(N)=S)nc(NC(C)C)n1	25%	-3	-7%	2.5µM*	0%	-4
COc1cccc(C(=O)Nc2nc(-c3ccncc3)cs2)c1	7%	-6	-16%	32µM*	.	-5
CCCCC(=O)OC1=C(C(C)=O)N(Cc2ccccc2)S(=O)(=O)c2ccccc21	15%	.	79µM*	?	?	.
CCN(CC(=O)Nc1ccc(C(=O)Nc2ccc(OC)cc2)cc1)Cc1nc2ccccc2c(=O)[nH]1	33%	.	0%	35µM*	-13%	-3
COc1ccc(N=Nc2cc(C)c(O)c(CN3CCCCC3)c2)cc1	28µM*	?	22µM*	11µM*	13µM*	?
COCCN(C)C(=O)CC1C(=O)NCCN1CC(c1ccccc1)c1ccccc1 (configuration not stated)	39%	.	-8%	-30%	-17%	1
O=[N+]([O-])c1ccc2nc(-c3ccccc3)oc2c1	8%	.	-19%	40µM*	-28%	-8
SMILES	HP1b chromo inh	CtBP-E1A inh	JMJD2A Tudor inh	G9a block	BAZ2B block	Six1-Eya2 inh
CCN(Cc1ccccc1)c1ccc(Br)cn1	.	.	88%	.	.	.
O=C(NCCCCCCNC(=O)c1ccc(Br)s1)c1ccc(Br)s1	23%	-1	-1%	?	0%	5
Cc1[nH]c2ccc(C(=O)NCCN3CCCCCC3)cc2c1C	2%[57 µM]	.	?	50µM*	-30%[57.1 µM]	-8
COc1cc(CNCc2ccccn2)ccc1OCC(N)=O	21%	-2	50µM*	2.2µM*	14µM*	?
O=C(NC(=S)Nc1ccccc1[N+](=O)[O-])c1ccccc1Cl	?	-14	?	.	?	-13
COC(=O)c1c(NC(=O)c2ccc(OC)cc2OC)sc2c1CCCCC2	30%	.	-28%	-41%[59 µM]	-20%	.
O=C(NCc1ccccc1)n1cc(P(=S)(c2ccccc2)c2ccccc2)c2ccccc21	.	.	-11%	.	.	.
CON=C(C(=O)NC1C(=O)N2C(C(=O)O)=C(CSc3nc(=O)c(=O)[nH]n3C)CSC12)c1csc(N)n1 (configuration not stated)	-11%	-10	50µM*	.	.	-25
Cc1cccc(CSc2cn(CC(=O)N3CCOCC3)c3ccccc23)c1	-1%	-1	-34%	?	-33%	-5
CCOC(=O)Cn1c(=O)oc2cc(S(=O)(=O)N3CCN(c4cc(C)ccc4C)CC3)ccc21	6%	.	-18%	-5%[59 µM]	-18%	.
CCOC(=O)c1c(C)[nH]c(=S)c(C#N)c1-c1ccc(OC)cc1	26%	7	-25%	?	-6%	-2
O=C(NCc1ccc(CNC(=O)c2ccco2)cc1)c1ccco1	35%	-1	7%	44%	-9%	5
Cc1nn(CC(=O)NC2CCCCC2)c(=O)c2cc3cc(F)ccc3n12	2%	.	-8%	4%[59 µM]	3%	.
Cc1cc(=O)oc2cc(OC(=O)c3ccccc3)ccc12	0%	4	-21%	?	-35%	3
COc1cc(OC)cc(-c2nnc(Sc3ccc(C=O)cc3[N+](=O)[O-])o2)c1	.	.	.	25µM*	?	.
CC(C)Cn1c(-c2cccs2)nc2ccccc21	33%	-4	0%	-4%[2.33 µM]	3%	-2
Cc1cc(C2=CC(C)(c3cc(C)oc3C)Nc3nc(C(F)(F)F)nn32)c(C)o1 (configuration not stated)	.	.	.	?	56µM*	.
CC(C)CNC(=O)C1Nc2ccc(OC(F)(F)F)cc2C2C=CCC12 (configuration not stated)	2%	1	?	.	.	-3
N#CC(=C1CCCC1)c1nc(-c2ccccc2O)cs1	6%	-17	-23%	35µM*	-32%	-15
